# Only a selection was taken, and the strongest signals are over-represented in it overall.
# B1: PVL (Psathyrella velutina), Q309D1_9AGAR (protein)
# chain: MSVVVISQALPVPTRIPGVADLVGFGNGGVYIIRNSLLIQVVKVINNFGYDAGGWRVEKHVRLLADTTGDNQPDVVGFGENGVWISTNNGNNTFVDPPKMVLANFAYAAGGWRVEKHIRFMADLRKTGRADIVGFGDGGIYISRNNGGGQFAPAQLALNNFGYAQGWRLDRHLRFLADVTGDGLLDVVGFGENQVYIARNSGNGTFQPAQAVVNNFCIGAGGWTISAHPRVVADLTGDRKADILGFGVAGVYTSLNNGNGTFGAVNLVLKDFGVNSGWRVEKHVRCVSSLTNKKVGDIIGFGDAGVYVALNNGNGTFGPVKRVIDNFGYNQGWRVDKHPRFVVDLTGDGCADIVGFGENSVWACMNKGDGTFGPIMKLIDDMTVSKGWTLQKTVRYAANLYL
# Key:
# Test in all cases: glycan array binding signal (z-score within array); higher = stronger binding
# Conditions in all cases: glycan notation: IUPAC condensed, linker removed
# [1] = molecular target: GlcNAc(b1-3)Gal(b1-4)Glc
# Outline: (§1)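 The binding signal is a Z-score computed within each array. Data were drawn from 3228 arrays in the Consortium for Functional Glycomics database, restricted to those with a known protein sequence. Scores were averaged over arrays of the same protein sequence at different concentrations or buffers, and over linkers, and negative values can be taken as non-binding.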
# [2] = molecular target: GlcNAc(b1-3)Gal(b1-4)GlcNAc(b1-2)Man(a1-3)[GlcNAc(b1-3)Gal(b1-4)GlcNAc(b1-2)Man(a1-6)]Man(b1-4)GlcNAc(b1-4)[Fuc(a1-6)]GlcNAc
# Outline: as §1
# [3] = molecular target: GlcNAc(b1-3)Gal(b1-4)GlcNAc(b1-3)Gal(b1-4)GlcNAc
# Outline: as §1
# [4] = molecular target: GlcNAc(b1-3)Gal(b1-4)GlcNAc(b1-3)Gal(b1-4)GlcNAc(b1-2)Man(a1-3)[GlcNAc(b1-3)Gal(b1-4)GlcNAc(b1-3)Gal(b1-4)GlcNAc(b1-2)Man(a1-6)]Man(b1-4)GlcNAc(b1-4)GlcNAc
# Outline: as §1
# [5] = molecular target: GlcNAc(b1-3)Gal(b1-4)GlcNAc(b1-3)Gal(b1-4)GlcNAc(b1-2)Man(a1-3)[GlcNAc(b1-3)Gal(b1-4)GlcNAc(b1-3)Gal(b1-4)GlcNAc(b1-2)Man(a1-6)]Man(b1-4)GlcNAc(b1-4)[Fuc(a1-6)]GlcNAc
# Outline: as §1
# [6] = molecular target: GlcNAc(b1-3)Gal(b1-4)GlcNAc(b1-3)Gal(b1-4)GlcNAc(b1-2)[GlcNAc(b1-3)Gal(b1-4)GlcNAc(b1-3)Gal(b1-4)GlcNAc(b1-6)]Man(a1-6)[GlcNAc(b1-3)Gal(b1-4)GlcNAc(b1-3)Gal(b1-4)GlcNAc(b1-2)Man(a1-3)]Man(b1-4)GlcNAc(b1-4)[Fuc(a1-6)]GlcNAc
# Outline: as §1
# [7] = molecular target: GlcNAc(b1-3)Gal(b1-4)GlcNAc(b1-3)Gal(b1-4)GlcNAc(b1-3)Gal(b1-4)GlcNAc(b1-2)Man(a1-3)[GlcNAc(b1-3)Gal(b1-4)GlcNAc(b1-3)Gal(b1-4)GlcNAc(b1-3)Gal(b1-4)GlcNAc(b1-2)Man(a1-6)]Man(b1-4)GlcNAc(b1-4)GlcNAc
# Outline: as §1
# [8] = molecular target: GlcNAc(b1-3)Gal(b1-4)GlcNAc(b1-3)Gal(b1-4)GlcNAc(b1-3)Gal(b1-4)GlcNAc(b1-2)Man(a1-3)[GlcNAc(b1-3)Gal(b1-4)GlcNAc(b1-3)Gal(b1-4)GlcNAc(b1-3)Gal(b1-4)GlcNAc(b1-2)Man(a1-6)]Man(b1-4)GlcNAc(b1-4)[Fuc(a1-6)]GlcNAc
# Outline: as §1
# [9] = molecular target: GlcNAc(b1-3)Gal(b1-4)GlcNAc(b1-3)Gal(b1-4)GlcNAc(b1-3)Gal(b1-4)GlcNAc(b1-2)[GlcNAc(b1-3)Gal(b1-4)GlcNAc(b1-3)Gal(b1-4)GlcNAc(b1-3)Gal(b1-4)GlcNAc(b1-6)]Man(a1-6)[GlcNAc(b1-3)Gal(b1-4)GlcNAc(b1-3)Gal(b1-4)GlcNAc(b1-3)Gal(b1-4)GlcNAc(b1-2)Man(a1-3)]Man(b1-4)GlcNAc(b1-4)[Fuc(a1-6)]GlcNAc
# Outline: as §1
# [10] = molecular target: GlcNAc(b1-3)Gal(b1-4)GlcNAc(b1-3)Gal(b1-4)GlcNAc(b1-3)Gal(b1-4)GlcNAc(b1-3)Gal(b1-4)GlcNAc(b1-2)Man(a1-3)[GlcNAc(b1-3)Gal(b1-4)GlcNAc(b1-3)Gal(b1-4)GlcNAc(b1-3)Gal(b1-4)GlcNAc(b1-3)Gal(b1-4)GlcNAc(b1-2)Man(a1-6)]Man(b1-4)GlcNAc(b1-4)GlcNAc
# Outline: as §1
# [11] = molecular target: GlcNAc(b1-3)Gal(b1-4)GlcNAc(b1-3)Gal(b1-4)GlcNAc(b1-3)Gal(b1-4)GlcNAc(b1-3)Gal(b1-4)GlcNAc(b1-2)Man(a1-3)[GlcNAc(b1-3)Gal(b1-4)GlcNAc(b1-3)Gal(b1-4)GlcNAc(b1-3)Gal(b1-4)GlcNAc(b1-3)Gal(b1-4)GlcNAc(b1-2)Man(a1-6)]Man(b1-4)GlcNAc(b1-4)[Fuc(a1-6)]GlcNAc
# Outline: as §1
# [12] = molecular target: GlcNAc(b1-3)Gal(b1-4)GlcNAc(b1-3)Gal(b1-4)GlcNAc(b1-3)Gal(b1-4)GlcNAc(b1-3)Gal(b1-4)GlcNAc(b1-2)[GlcNAc(b1-3)Gal(b1-4)GlcNAc(b1-3)Gal(b1-4)GlcNAc(b1-3)Gal(b1-4)GlcNAc(b1-3)Gal(b1-4)GlcNAc(b1-6)]Man(a1-6)[GlcNAc(b1-3)Gal(b1-4)GlcNAc(b1-3)Gal(b1-4)GlcNAc(b1-3)Gal(b1-4)GlcNAc(b1-3)Gal(b1-4)GlcNAc(b1-2)Man(a1-3)]Man(b1-4)GlcNAc(b1-4)[Fuc(a1-6)]GlcNAc
# Outline: as §1
# [13] = molecular target: GlcNAc(b1-3)Gal(b1-4)GlcNAc(b1-6)[GlcNAc(b1-3)Gal(b1-3)]GalNAc
# Outline: as §1
# [14] = molecular target: GlcNAc(b1-3)[GlcNAc(b1-6)]GalNAc
# Outline: as §1
# [15] = molecular target: GlcNAc(b1-4)GlcNAc(b1-4)GlcNAc(b1-4)GlcNAc(b1-4)GlcNAc(b1-4)GlcNAc
# Outline: as §1
# [16] = molecular target: GlcNAc(b1-6)Gal(b1-4)GlcNAc
# Outline: as §1
# [17] = molecular target: Kdn(a2-3)Gal(b1-4)[Fuc(a1-3)]GlcNAc
# Outline: as §1
# [18] = molecular target: Neu5Ac(a2-3)Gal
# Outline: as §1
# [19] = molecular target: Neu5Ac(a2-3)Gal(b1-4)GlcNAc(b1-2)Man
# Outline: as §1
# [20] = molecular target: Neu5Ac(a2-3)Gal(b1-4)GlcNAc(b1-2)[Neu5Ac(a2-3)Gal(b1-4)GlcNAc(b1-4)]Man(a1-3)[GlcNAc(b1-4)][Neu5Ac(a2-3)Gal(b1-4)GlcNAc(b1-2)[Neu5Ac(a2-3)Gal(b1-4)GlcNAc(b1-6)]Man(a1-6)]Man(b1-4)GlcNAc(b1-4)GlcNAc
# Outline: as §1
# [21] = molecular target: Neu5Ac(a2-3)Gal(b1-4)[Fuc(a1-3)]GlcNAc(b1-3)Gal(b1-4)[Fuc(a1-3)]GlcNAc(b1-3)Gal(b1-4)[Fuc(a1-3)]GlcNAc
# Outline: as §1
# [22] = molecular target: Neu5Ac(a2-3)GalNAc(b1-4)GlcNAc
# Outline: as §1
# [23] = molecular target: Neu5Ac(a2-6)Gal(b1-4)GlcNAc(b1-2)Man(a1-3)[Gal(b1-4)GlcNAc(b1-2)Man(a1-6)]Man(b1-4)GlcNAc(b1-4)GlcNAc
# Outline: as §1
# [24] = molecular target: Neu5Ac(a2-6)Gal(b1-4)GlcNAc(b1-2)Man(a1-3)[Man(a1-6)]Man(b1-4)GlcNAc(b1-4)GlcNAc
# Outline: as §1
binder,measurement,setting,value
B1,glycan array binding signal (z-score),[1],4.07
same,glycan array binding signal (z-score),[2],3.27
same,glycan array binding signal (z-score),[3],4.46
same,glycan array binding signal (z-score),[4],3.34
same,glycan array binding signal (z-score),[5],4.03
same,glycan array binding signal (z-score),[6],4.69
same,glycan array binding signal (z-score),[7],4.58
same,glycan array binding signal (z-score),[8],4.34
same,glycan array binding signal (z-score),[9],5.13
same,glycan array binding signal (z-score),[10],4.45
same,glycan array binding signal (z-score),[11],4.27
same,glycan array binding signal (z-score),[12],5.12
same,glycan array binding signal (z-score),[13],2.71
same,glycan array binding signal (z-score),[14],1.1
same,glycan array binding signal (z-score),[15],0.53
same,glycan array binding signal (z-score),[16],0.714
same,glycan array binding signal (z-score),[17],-0.363
same,glycan array binding signal (z-score),[18],-0.341
same,glycan array binding signal (z-score),[19],-0.35
same,glycan array binding signal (z-score),[20],-0.201
same,glycan array binding signal (z-score),[21],-0.297
same,glycan array binding signal (z-score),[22],-0.351
same,glycan array binding signal (z-score),[23],-0.362
same,glycan array binding signal (z-score),[24],-0.349

# Source: the supplement of paper PMC8728848
